An excerpt weighted towards active compounds, which were near 4.5% of everything screened.
PrPC TRFRET: inhibitors of human cell surface prion protein PrPC; P04156; TR-FRET read-out; inhibition, % at 13.8 µM; actives 0.43% (n = 370,000); AID 720596; in the data active = inhibition above about 24%; note: 0% = median of the test wells and 100% = reference compound wells
GDH-TPI counter-1: counter-screen for M. tuberculosis FBA inhibitors: GDH-TPI coupled enzymes | AID 588335 | inhibition, % at 4.8 µM | GDH-TPI coupled enzyme counterscreen, NADH absorbance | actives 1.2% (n = 360,000); in the data active = inhibition above about 30%;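 note: 0% = DMSO wells and 100% = wells lacking the enzyme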
FBA Mtb inh: inhibits M. tuberculosis FBA enzyme | P9WQA3 | purified M. tuberculosis FBA, fluorescence read-out | inhibition, % at 1 µM | actives 2.3% (n = 360,000);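 note: 0% = vehicle and 100% = reference inhibitor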
Target sequence (P9WQA3 whole entry, looked up): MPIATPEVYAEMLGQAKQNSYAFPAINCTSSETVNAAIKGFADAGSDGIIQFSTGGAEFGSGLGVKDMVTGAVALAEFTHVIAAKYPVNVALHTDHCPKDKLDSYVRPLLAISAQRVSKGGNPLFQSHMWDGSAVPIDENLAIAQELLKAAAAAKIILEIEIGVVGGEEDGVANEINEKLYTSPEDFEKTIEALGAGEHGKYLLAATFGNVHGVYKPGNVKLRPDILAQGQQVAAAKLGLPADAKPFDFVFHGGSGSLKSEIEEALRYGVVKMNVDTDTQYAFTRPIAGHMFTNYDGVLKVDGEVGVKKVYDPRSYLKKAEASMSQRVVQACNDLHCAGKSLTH
BJeLR lethal: BJeLR cell viability loss. actives 0.17% (n = 300,000). AID 1554. inhibition, % (concentration not given with the values). BJeLR (HRASV12) viability, CellTiter-Glo ATP luminescence, 48 h; in the data active = inhibition above about 50%
PfHsp40 rescue: compounds rescuing yeast from Plasmodium falciparum HSP40 toxicity; S. cerevisiae expressing PfHsp40, growth rescue, ATP luminescence; growth rescue, % at 12.5 µM; actives 0.68% (n = 340,000); AID 504582; in the data active = growth rescue above about 28%, passing the limit was not always enough;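 note: yeast W303a lacking pdr1 and pdr3 grown in galactose medium; growth measured after three days at 30 °C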
PrP UTR inh: inhibition of PrP 5' UTR reporter expression. cell-based PrP 5' UTR mRNA reporter, plate reader. inhibition, % (no concentration beside the values). actives 0.35% (n = 340,000). AID 488862; in the data active = inhibition above about 52%; note: 0 = median of the neutral control wells
Mtb FBA inh conf: Mtb FBA inhibition, confirmed | purified M. tuberculosis FBA, fluorescence read-out | inhibition, % at 1 µM | actives 78% (n = 5,600) | shares compounds with FBA Mtb inh;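 note: 0% = vehicle wells and 100% = reference inhibitor wells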
GDH-TPI counter-2: counter-screen for M. tuberculosis FBA inhibitors: GDH-TPI coupled enzyme inhibition. shares compounds with FBA Mtb inh. inhibition, % at 1 µM. GDH-TPI coupled enzyme counterscreen, fluorescence. actives 81% (n = 5,600); in the data active = inhibition above about 10%
The depositor's hits bear a star; nt = no result given; + = active, no number. Cut-off read from the data, not from the text of the source, unless noted: active = inhibition above about 27%; inactive = the rest.

SMILES	PrPC TRFRET	GDH-TPI counter-1	FBA Mtb inh	BJeLR lethal	PfHsp40 rescue	PrP UTR inh	Mtb FBA inh conf	GDH-TPI counter-2
Cc1c(C)c2ccc(OCC(=O)N3CCN(c4ccccc4)CC3)cc2oc1=O	nt	9	3	3	1	-1	nt	nt
CCOC(=O)C1=CN(Cc2ccc(OC)cc2)C=C(C(=O)OCC)C1c1cccs1	8	5	32*	12	-1	-35	151*	136*
Cc1cc(C)c2cc(C#N)c(NCCCN)nc2c1	-6	nt	nt	nt	nt	nt	nt	nt
Cc1nn(-c2ccccc2)c2sc(C(=O)O)cc12	-20	5	0	1	-1	6	nt	nt
Cc1c(C)c2c(OCC(=O)NCc3ccco3)cc3c(c2oc1=O)CCC(C)(C)O3	7	16	34*	-4	-1	-12	+	+
COCCCNC(=O)c1ccc(CS(=O)(=O)c2ccc(OC)cc2)o1	-2	4	1	7	0	-26	nt	nt
COC(=O)c1cc(CNC(=O)c2ccc(S(=O)(=O)N(C)c3ccccc3)cc2)ccc1OC	4	0	1	nt	1	-9	nt	nt
O=[N+]([O-])c1ccc(OCCCN2CCC(C(O)(c3ccccc3)c3ccccc3)CC2)c(Cl)c1	-8	nt	nt	nt	nt	nt	nt	nt
CC(C)NC(=O)C1(C)CCN1C(=O)c1ccc(F)c(Cl)c1 (stereo not given)	1	1	-1	nt	nt	nt	nt	nt
C#CCNC(=O)C[C@H]1C[C@@]2(C(=O)OC)C(=C[C@H](COCc3ccccc3)O[C@@H]2C)N(Cc2ccccc2)C1=O	-4	nt	nt	nt	nt	nt	nt	nt
C=CCOC(=O)COc1ccc2c(C)c(C)c(=O)oc2c1C	8	11	58*	-1	-1	0	32*	34*
O=C1NC[C@@H](CCCCN2C[C@H](Cc3ccccc3)N(Cc3ccccc3)C(=O)C2=O)N(Cc2ccccc2)C1=O	8	nt	nt	nt	nt	nt	nt	nt
Cc1ccc(CN2CCCCC(NC(=O)c3cccc([N+](=O)[O-])c3)C2=O)cc1 (stereo not given)	-3	nt	nt	nt	nt	nt	nt	nt
Cc1cc(=O)oc2c(C)c(OCC(=O)c3ccccc3)ccc12	2	3	0	2	1	-12	nt	nt
Cc1ccc2[nH]c3c(N4CCc5ccccc5C4)ncnc3c2c1	14	17	9	19	1	-39	nt	nt
O=C(NCCCN1CCOCC1)C(=O)NCc1ccco1	9	6	0	-2	-1	-2	nt	nt
C[C@@H]1CN([C@H](C)CO)C(=O)c2cc(Br)cnc2O[C@H]1CN(C)C(=O)CC1CC1	-2	4	-2	nt	nt	nt	nt	nt
CS(=O)(=O)Cc1cc(Sc2ccccc2)nc(-c2ccncc2)n1	4	2	34*	-9	0	-21	8	-4
O=c1[nH]c2cc3c(cc2cc1C(c1nnnn1Cc1ccccc1)N1CCN2CCCC2C1)OCCO3 (stereo not given)	-1	23	35*	4	0	-15	+	134*
Oc1ccccc1-c1nc2c3ccccc3c3ccccc3c2[nH]1	5	12	94*	3	-1	-17	99*	90*
Cn1c(SCC(N)=O)nnc1-c1ccc(S(=O)(=O)N2CCCC2)cc1	5	5	2	-6	0	-37	nt	nt
CC(=O)c1sc(-c2ccc(F)cc2)cc1NS(=O)(=O)c1ccccc1	0	8	0	6	-1	-25	nt	nt
CCOc1ccc2[nH]c3c(NCCCOC)ncnc3c2c1	-5	1	110*	0	-1	-9	+	+
Nc1ccc2c(c1)C(=O)N(CCCCCC(=O)O)C2	3	4	38*	0	0	-16	121*	110*
